An excerpt weighted towards active compounds, which were near 3.5% of everything screened.
Anthrax LF inh2 – Bacillus anthracis LF protease inhibitors, primary screen, biochemical, multiplex microsphere, MLPCN library. Lethal factor (Bacillus anthracis), P15917. multiplex microsphere protease cleavage assay. inhibition, % at 10 µM. 0.12% of 360,000 active. AID 588501, 2011; note: plate controls were buffer without enzyme for full effect and enzyme alone for no effect
BoNT A protease – BoNT/A light chain protease inhibitors, primary screen, biochemical, flow cytometry, MLPCN library. inhibition, % at 10 µM. AID 588499, 2011. multiplex microsphere protease substrate cleavage. 0.17% of 360,000 active; note: plate controls were buffer without enzyme for full effect and enzyme alone for no effect
Autofluor counter – flagged as autofluorescent in microsphere protease counterscreen; compound autofluorescence counterscreen, microsphere flow cytometry; hits give high values; fluorescence intensity (concentration not given with the values); 3.1% of 360,000 active; AID 624483; in the data active = fluorescence intensity above about 16000; inconclusive = no clear call, values can overlap the other calls
BoNT F protease – BoNT/F light chain protease inhibitors, primary screen, biochemical, flow cytometry, MLPCN library. Botulinum neurotoxin type F light chain protease (Clostridium botulinum). Multiplex microsphere protease cleavage assay. inhibition, % at 10 µM. 0.22% of 360,000 active; in the data active = inhibition above about 35%, passing the limit was not always enough; inconclusive = no clear call, values can overlap the other calls; note: plate controls were buffer without enzyme for full effect and enzyme alone for no effect
BH1578 lux ind – inducers of Vibrio cholerae quorum light production without autoinducers, primary screen, BH1578 luxS cqsA deficient, single point. V. cholerae BH1578 lux reporter, luminescence, 6 h. activation, % at 18.7 µM. 0.16% of 350,000 active; in the data active = activation mostly above about 9.7%, no sharp cut-off; inconclusive = no clear call, values can overlap the other calls; inactive = mostly below about 3.7%
Starred values were filed as active, the others as inactive. Cut-off read from the data, not from the text of the source, unless noted: active = inhibition above about 30%; inconclusive = no clear call, values can overlap the other calls; inactive = below that.

Results for Nc1cc2c(cc1C(=O)c1ccc(Cl)cc1)OCCO2 ?
Anthrax LF inh2: -2.8; BoNT A protease: inconclusive; Autofluor counter: 22401*; BoNT F protease: -0.9; BH1578 lux ind: -1.0

Results for CCSc1nnc(NC(=O)C(CC)(C(F)(F)F)C(F)(F)F)s1 ?
Anthrax LF inh2: -1.8; BoNT A protease: -0.8; Autofluor counter: 3329; BoNT F protease: -10.7; BH1578 lux ind: -2.8

Results for O=C(COC(=O)C1CC2C=CC1C2)Nc1ccc2c(c1)OC(F)(F)O2 (configuration not stated) ?
Anthrax LF inh2: -1.2; BoNT A protease: 0.2; Autofluor counter: 16493*; BoNT F protease: 1.2; BH1578 lux ind: -5.3

How did Cc1ccc(CCNC(=O)C2CCC(=O)N2CCc2ccccc2)cc1 (configuration not stated) do in these assays?
Anthrax LF inh2: -3.2; BoNT A protease: -2.3; Autofluor counter: 3838; BoNT F protease: 9.2; BH1578 lux ind: -12.9

Results for O=C(CSc1nnc2scc(-c3ccccc3)n12)Nc1ccc2c(c1)OCCO2 ?
Anthrax LF inh2: 1.5; BoNT A protease: inconclusive; Autofluor counter: 16931*; BoNT F protease: -4.9; BH1578 lux ind: -0.2

Results for O=S(=O)(Cc1ccccc1)NCCc1cccc(Cl)c1 ?
Anthrax LF inh2: -5.3; BoNT A protease: -0.1; Autofluor counter: 4289; BoNT F protease: -22.4; BH1578 lux ind: inactive

How did O=C(O)CSc1nnc(Cn2c(=O)sc3ccccc32)n1-c1cccc(Cl)c1 do in these assays?
Anthrax LF inh2: -8.4; BoNT A protease: 7.1; Autofluor counter: 20449*; BoNT F protease: 7.0; BH1578 lux ind: -0.4

How did O=C(Cc1cccc(NC(=O)C2CCCN(C(=O)C3CCCCC3)C2)c1)Nc1cccc(C(=O)N2CCCC2)c1 (configuration not stated) do in these assays?
Anthrax LF inh2: -8.0; BoNT A protease: 0.1; Autofluor counter: 4079; BoNT F protease: -9.7; BH1578 lux ind: -0.6

What do the screens show for `O=C(CCNC(=O)c1ccc([N+](=O)[O-])cc1)Oc1ccc(F)c(F)c1`?
Anthrax LF inh2: 2.6; BoNT A protease: 0.8; Autofluor counter: 3540; BoNT F protease: 0.2; BH1578 lux ind: inactive

How did CC1(C)NC(=O)N(CCOCCSc2ccccc2)C1=O do in these assays?
Anthrax LF inh2: 0.5; BoNT A protease: -3.3; Autofluor counter: 24307*; BoNT F protease: -6.3; BH1578 lux ind: -0.2

Results for COc1ccc(OC)c(NC(=O)NCCc2c[nH]c3ccccc23)c1 ?
Anthrax LF inh2: 4.1; BoNT A protease: -1.5; Autofluor counter: 4356; BoNT F protease: 20.0; BH1578 lux ind: 0.5

How did COc1cccc(C(=O)Oc2c(CN3CCOCC3)cc(Cl)c3cccnc23)c1 do in these assays?
Anthrax LF inh2: -1.8; BoNT A protease: 1.2; Autofluor counter: 22802*; BoNT F protease: -0.7; BH1578 lux ind: -1.4

Results for CCOC(=O)c1cc2c(=O)n3ccccc3nc2n(C(C)C)c1=NC(=O)c1c(-c2ccccc2Cl)noc1C ?
Anthrax LF inh2: 25.9; BoNT A protease: 38.6*; Autofluor counter: 4242; BoNT F protease: 9.4; BH1578 lux ind: inactive

Results for Cc1nc2ccc(NC(=S)NC(C)C)cc2nc1C ?
Anthrax LF inh2: 0.8; BoNT A protease: 2.9; Autofluor counter: 22287*; BoNT F protease: 3.1; BH1578 lux ind: -6.2

How did COc1ccccc1NS(=O)(=O)c1cccc(NS(=O)(=O)c2cc(C(=O)O)ccc2Cl)c1 do in these assays?
Anthrax LF inh2: -0.5; BoNT A protease: 0.6; Autofluor counter: 3854; BoNT F protease: -6.5; BH1578 lux ind: -4.5

How did Cc1noc(NS(=O)(=O)c2ccc(N/C=C/C(=O)c3ccncc3)cc2)c1C do in these assays?
Anthrax LF inh2: -1.9; BoNT A protease: inconclusive; Autofluor counter: 16425*; BoNT F protease: 0.0; BH1578 lux ind: inactive

Results for CCOC(=O)COc1ccc2ccccc2c1/C=C/[N+](=O)[O-] ?
Anthrax LF inh2: 6.5; BoNT A protease: 10.9; Autofluor counter: 2441; BoNT F protease: -1.8; BH1578 lux ind: -0.3

Results for O=C(CC1CCCC1)N1CCN(S(=O)(=O)c2ccc(F)cc2)CC1 ?
Anthrax LF inh2: 2.3; BoNT A protease: -0.3; Autofluor counter: 3402; BoNT F protease: -0.2; BH1578 lux ind: 0.7

How did Cc1nnc(SCC(=O)NC23CC4CC(CC(C4)C2)C3)s1 do in these assays?
Anthrax LF inh2: -0.1; BoNT A protease: -0.3; Autofluor counter: 4448; BoNT F protease: -3.4; BH1578 lux ind: -0.3

What do the screens show for `O=C(NC(=S)Nc1cc(Cl)ccc1N1CCOCC1)c1ccc(-c2cccc(Cl)c2)o1`?
Anthrax LF inh2: 0.1; BoNT A protease: -1.1; Autofluor counter: 16940*; BoNT F protease: -0.1; BH1578 lux ind: -0.2

How did CCC(CC)NCc1ccc(OC)cc1OC do in these assays?
Anthrax LF inh2: 2.1; BoNT A protease: -1.1; Autofluor counter: 22992*; BoNT F protease: -3.6; BH1578 lux ind: inactive

How did CC(OC(=O)c1cccnc1SCc1cc(=O)n2ccccc2n1)c1ccccn1 (configuration not stated) do in these assays?
Anthrax LF inh2: -3.5; BoNT A protease: -3.0; Autofluor counter: 16644*; BoNT F protease: -5.0; BH1578 lux ind: inactive

What do the screens show for `O=C1C2CC=CCC2C(=O)N1c1cccc(OS(=O)(=O)c2ccc3ccccc3c2)c1` (configuration not stated)?
Anthrax LF inh2: -8.9; BoNT A protease: inconclusive; Autofluor counter: 20101*; BoNT F protease: -3.2; BH1578 lux ind: inactive

How did CCN1CCN(C(=O)C(C)Sc2nc3nc(C)cc(C)n3n2)CC1 (configuration not stated) do in these assays?
Anthrax LF inh2: 2.0; BoNT A protease: -0.3; Autofluor counter: 3912; BoNT F protease: 0.9; BH1578 lux ind: inactive

How did O=C(CCc1nnc(COc2ccccc2)o1)NCc1ccccc1C(F)(F)F do in these assays?
Anthrax LF inh2: -7.1; BoNT A protease: -1.7; Autofluor counter: 4996; BoNT F protease: -11.7; BH1578 lux ind: -0.5

How did CN(C)C(=O)c1ccc(NC(=O)c2cncc(Br)c2)cc1 do in these assays?
Anthrax LF inh2: 2.3; BoNT A protease: 3.0; Autofluor counter: 21882*; BoNT F protease: 7.2; BH1578 lux ind: -7.1

How did CC(C)Oc1ccc(S(=O)(=O)N2CCOCC2)cc1NC(=O)c1ccc(Cl)c(S(=O)(=O)N2CCOCC2)c1 do in these assays?
Anthrax LF inh2: 0.2; BoNT A protease: 0.4; Autofluor counter: 3699; BoNT F protease: 0.4; BH1578 lux ind: -0.3

How did COc1ccc(C(=O)Oc2c(CN3CCOCC3)cc(Cl)c3cccnc23)cc1 do in these assays?
Anthrax LF inh2: 0.0; BoNT A protease: -1.2; Autofluor counter: 3186; BoNT F protease: -8.5; BH1578 lux ind: 4.2

How did CCOC(=O)C1CCCN(CC(O)COC(c2ccccc2)c2ccccc2)C1 (configuration not stated) do in these assays?
Anthrax LF inh2: 2.1; BoNT A protease: 1.1; Autofluor counter: 4886; BoNT F protease: 3.3; BH1578 lux ind: -0.2

What do the screens show for `C/C(=N/NC(=O)CNC(=O)C(c1ccccc1)c1ccccc1)c1ccco1`?
Anthrax LF inh2: 2.6; BoNT A protease: -2.2; Autofluor counter: 4238; BoNT F protease: inconclusive; BH1578 lux ind: -0.7

Source: PubChem BioAssay
